The record followed here is PubChem BioAssay (NCI).

Where “and” joins values, the source holds several entries; their conditions need not be identical. Identical values can stand only once. About 79,000 compounds went through this panel and 15% of them were active in at least one assay; those are over-represented in the sample as a whole. Where a structure was tested more than once in an assay, its records may differ in their call. Calls of active or inactive are those of the source. Cut-off read from the data, not from the text of the source: active = growth inhibition above about 70%; inactive = the rest.

A short description of assay [1]: NCI Yeast Anticancer Drug Screen. Data for the rad50 strain (AID 155).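 Note: 0% = growth of vehicle-only cultures of the same strain.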 The conditions noted are these: S. cerevisiae rad50 strain growth inhibition, stronger effect = higher value. The method, boiled down:
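A DNA repair-deficient yeast mutant serves as the test organism; compound-induced growth inhibition is calculated against vehicle-treated cells.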

Assay [2] is described as follows: NCI Yeast Anticancer Drug Screen. Data for the mec2-1 strain (AID 157). The conditions noted are these: S. cerevisiae mec2-1 strain, stronger effect = higher value. Summed up: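 Mutant yeast (mec2-1) grown with compound; growth inhibition relative to vehicle control reported.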
Assay [3] is described as follows: NCI Yeast Anticancer Drug Screen. Data for the sgs1 mgt1 strain (AID 161).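 Note: 0% = growth of cultures given vehicle only.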 The conditions noted are these: S. cerevisiae sgs1 mgt1 strain, stronger effect = higher value. The method, boiled down: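 Yeast cells carrying a defined DNA-repair defect were exposed to test compounds. Growth inhibition was measured relative to vehicle-treated controls.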
A short description of assay [4]: NCI Yeast Anticancer Drug Screen. Data for the cln2 rad14 strain (AID 165).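 Note: 0% = growth equal to vehicle treated cultures.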 The settings on record: S. cerevisiae cln2 rad14 strain, stronger effect = higher value. The method, boiled down:
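Readout is yeast growth inhibition versus vehicle-treated controls, using a strain with cln2 and rad14 alterations exposed to compound.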

Assay [5] can be described thus: NCI Yeast Anticancer Drug Screen. Data for the bub3 strain (AID 167). The settings on record: S. cerevisiae bub3 mutant strain, stronger effect = higher value. Summed up: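 Inhibition values come from growth of compound-treated mutant yeast normalised to vehicle-treated controls.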
A short description of assay [6]: NCI Yeast Anticancer Drug Screen. Data for the mlh1 rad18 strain (AID 175). The settings on record: S. cerevisiae mlh1 rad18 strain growth inhibition, stronger effect = higher value. Summed up:
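Genetically defined yeast (DNA repair-deficient) exposed to compounds; growth inhibition determined relative to vehicle.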

Setting [7] is: at 5.0 µM (retest, dose inferred, filed as 0.5).
Where [8] appears, read: at 50.0 µM (retest, dose inferred, filed as 5.0).

`CC(=O)Nc1nc([N+](=O)[O-])c(C(C)C)s1`: the growth inhibition in assay [1] (setting [7]) is 4% (inactive); in assay [1] (setting [8]), 1% (inactive); in assay [1] (at 50.0 µM), 10.1% (inactive); in assay [2] (setting [7]), -2% (inactive); in assay [2] (setting [8]) it was 4% (inactive); in assay [2] (at 50.0 µM), 10.6% (inactive). For the same compound, the growth inhibition in assay [3] (setting [7]) is 3% (inactive); in assay [3] (setting [8]) it was 4% (inactive); in assay [3] (at 50.0 µM) it was -1.85% (inactive); in assay [4] (setting [7]), -6% (inactive); in assay [4] (setting [8]) it was -4% (inactive); in assay [4] (at 50.0 µM) it was 1.55% (inactive). In addition, the growth inhibition is -3% (inactive) in assay [5] (setting [7]); 9% (inactive) in assay [5] (setting [8]); -7.8% (inactive) in assay [5] (at 50.0 µM); 5% (inactive) in assay [6] (setting [7]); 15% (inactive) in assay [6] (setting [8]); 18.2% (inactive) in assay [6] (at 50.0 µM).
Regarding `Nc1ccc(N=Nc2ccccc2)c(N)n1`, the growth inhibition in assay [1] (setting [7]) was -166% (inactive); in assay [1] (setting [8]) it was -14% (inactive); in assay [1] (at 50.0 µM) it was 38.1% (inactive) and 16.4% (inactive); in assay [2] (setting [7]) it was -54% (inactive); in assay [2] (setting [8]), -20% (inactive); in assay [2] (at 50.0 µM), 30.4% (inactive) and 10.7% (inactive). Also, the growth inhibition in assay [3] (setting [7]) is -73% (inactive); in assay [3] (setting [8]), 4% (inactive); in assay [3] (at 50.0 µM), 28.6% (inactive) and 5.05% (inactive); in assay [4] (setting [7]), -72% (inactive); in assay [4] (setting [8]), 10% (inactive); in assay [4] (at 50.0 µM), 9.05% (inactive) and 19.2% (inactive). Also, the growth inhibition in assay [5] (setting [7]) was -71% (inactive); in assay [5] (setting [8]) it was -26% (inactive); in assay [5] (at 50.0 µM), 27.2% (inactive) and 3.75% (inactive); in assay [6] (setting [7]), -130% (inactive); in assay [6] (setting [8]) it was -25% (inactive); in assay [6] (at 50.0 µM), 57.1% (inactive) and 7.85% (inactive).
For the compound `CCCCCCCCCCCCCCCCOP(=O)(O)OP(=O)(O)OCC1OC(n2ccc(N)nc2=O)C(O)C1O` (stereo unspecified), the growth inhibition in assay [1] (setting [7]) was 97% (active); in assay [1] (setting [8]), 97% (active); in assay [1] (at 50.0 µM), -2% (inactive) and 81.4% (active); in assay [2] (setting [7]), 98% (active); in assay [2] (setting [8]), 98% (active); in assay [2] (at 50.0 µM), -2.65% (inactive) and 89.8% (active). For the same compound, the growth inhibition in assay [3] (setting [7]) is 98% (active); in assay [3] (setting [8]) it was 98% (active); in assay [3] (at 50.0 µM) it was 55% (inactive) and 87.5% (active); in assay [4] (setting [7]), 92% (active); in assay [4] (setting [8]), 90% (active); in assay [4] (at 50.0 µM), 9.5% (inactive) and 84.7% (active). The growth inhibition is 98% (active) in assay [5] (setting [7]); 98% (active) in assay [5] (setting [8]); -9.4% (inactive) and 84.5% (active) in assay [5] (at 50.0 µM); 94% (active) in assay [6] (setting [7]); 95% (active) in assay [6] (setting [8]); 33% (inactive) and 90.5% (active) in assay [6] (at 50.0 µM).
Regarding `N#CCCC(CCC#N)(CCC#N)C(=O)c1ccccc1`, the growth inhibition in assay [1] (setting [7]) was 10% (inactive); in assay [1] (setting [8]), 4% (inactive); in assay [1] (at 50.0 µM), 11.6% (inactive) and 20.9% (inactive); in assay [2] (setting [7]), -15% (inactive); in assay [2] (setting [8]), -6% (inactive); in assay [2] (at 50.0 µM) it was 15.8% (inactive) and -3.15% (inactive). Further, the growth inhibition in assay [3] (setting [7]) is 7% (inactive); in assay [3] (setting [8]), 8% (inactive); in assay [3] (at 50.0 µM), 33.2% (inactive) and -28.8% (inactive); in assay [4] (setting [7]), 4% (inactive); in assay [4] (setting [8]), 14% (inactive); in assay [4] (at 50.0 µM) it was 26.1% (inactive) and 18.9% (inactive). Besides, the growth inhibition was 10% (inactive) in assay [5] (setting [7]); 23% (inactive) in assay [5] (setting [8]); 18.1% (inactive) and 7.55% (inactive) in assay [5] (at 50.0 µM); 20% (inactive) in assay [6] (setting [7]); 12% (inactive) in assay [6] (setting [8]); 20.2% (inactive) and 26.8% (inactive) in assay [6] (at 50.0 µM).
As for `COC1OC2COC(c3ccccc3)OC2C(O)C1OS(=O)(=O)c1ccc(C)cc1` (stereo unspecified), the growth inhibition was -3% (inactive) in assay [1] (setting [7]); 1% (inactive) in assay [1] (setting [8]); 46.5% (inactive) and 3.9% (inactive) in assay [1] (at 50.0 µM); 0% (inactive) in assay [2] (setting [7]); 51% (inactive) in assay [2] (setting [8]); 46.4% (inactive) and 2.7% (inactive) in assay [2] (at 50.0 µM). For the same compound, the growth inhibition in assay [3] (setting [7]) is -7% (inactive); in assay [3] (setting [8]), 46% (inactive); in assay [3] (at 50.0 µM) it was 74.6% (active) and 16.9% (inactive); in assay [4] (setting [7]), -10% (inactive); in assay [4] (setting [8]), -8% (inactive); in assay [4] (at 50.0 µM), 31.8% (inactive) and -1.35% (inactive). Further, the growth inhibition in assay [5] (setting [7]) was -3% (inactive); in assay [5] (setting [8]), 2% (inactive); in assay [5] (at 50.0 µM), 32.3% (inactive) and -1.1% (inactive); in assay [6] (setting [7]) it was -1% (inactive); in assay [6] (setting [8]), 49% (inactive); in assay [6] (at 50.0 µM), 63.1% (inactive) and 0.65% (inactive).
On to `CCSSc1ccccc1C(=O)NC(CC)CO` (stereo unspecified), for which the growth inhibition in assay [1] (setting [7]) was 1% (inactive); in assay [1] (setting [8]), 59% (inactive); in assay [1] (at 50.0 µM), 73.5% (active); in assay [2] (setting [7]), 15% (inactive); in assay [2] (setting [8]), 69% (inactive); in assay [2] (at 50.0 µM) it was 20.8% (inactive). Moreover, the growth inhibition in assay [3] (setting [7]) was 20% (inactive); in assay [3] (setting [8]), 71% (active); in assay [3] (at 50.0 µM) it was 94.3% (active); in assay [4] (setting [7]), 0% (inactive); in assay [4] (setting [8]), 12% (inactive); in assay [4] (at 50.0 µM), 19.4% (inactive). Further, the growth inhibition is -10% (inactive) in assay [5] (setting [7]); 62% (inactive) in assay [5] (setting [8]); 65.5% (inactive) in assay [5] (at 50.0 µM); 3% (inactive) in assay [6] (setting [7]); 73% (active) in assay [6] (setting [8]); 65.5% (inactive) in assay [6] (at 50.0 µM).
Consider `OCC1OC(n2cnc3c(=S)nc[nH]c32)C(O)C1O` (stereo unspecified), for which the growth inhibition in assay [1] (setting [7]) is -3% (inactive); in assay [1] (setting [8]), -13% (inactive); in assay [1] (at 50.0 µM), -0.9% (inactive) and -2.3% (inactive); in assay [2] (setting [7]), -14% (inactive); in assay [2] (setting [8]) it was -14% (inactive); in assay [2] (at 50.0 µM), 8.35% (inactive) and -13.8% (inactive). Further, the growth inhibition was 0% (inactive) in assay [3] (setting [7]); 5% (inactive) in assay [3] (setting [8]); 6.65% (inactive) and -21.8% (inactive) in assay [3] (at 50.0 µM); 20% (inactive) in assay [4] (setting [7]); -7% (inactive) in assay [4] (setting [8]); 24.9% (inactive) and -27% (inactive) in assay [4] (at 50.0 µM). In addition, the growth inhibition in assay [5] (setting [7]) was 0% (inactive); in assay [5] (setting [8]), -3% (inactive); in assay [5] (at 50.0 µM), 14.9% (inactive) and -16.9% (inactive); in assay [6] (setting [7]) it was -13% (inactive); in assay [6] (setting [8]), -14% (inactive); in assay [6] (at 50.0 µM) it was 3.2% (inactive) and -1.15% (inactive).
